# MCF10A rerep – A quantitative high throughput screen for small molecules that induce DNA re-replication in MCF 10a normal breast cells; 2.9% of 350,000 active; MCF 10A DNA re-replication, Hoechst nuclear intensity, 48 h; Potency, µM (series often up to 46.1 µM), for inactives: at the highest dose activity, positive = re-replication, actives largely listed as activators; further: % of control where 0% means no effect; nearly all actives have a fitted effect of over 50% in size
# KB-V1 cytotox – qHTS assay for MDR1-selective chemotherapeutics: Primary screen using the drug-selected MDR subline cells KB-V1. 3.4% of 400,000 active. KB-V1 MDR cells viability, CellTiter-Glo, 72 h. AID 1347076, 2019. Potency, µM (top dose mostly 46.1 µM), usual class: cytotoxic; further: on the % scale 0 is the no-effect control and ±100 the full control effect; nearly all actives have a fitted effect of over 60% in size
#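 Compound-treated KB-V1 multidrug-resistant cells, 72 h, 37 degrees C; viability by CellTiter-Glo. Fitted qHTS curves give the values.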
# SW480 rerep – A quantitative high throughput screen for small molecules that induce DNA re-replication in SW480 colon adenocarcinoma cells; SW480 DNA re-replication, Hoechst DNA content imaging, 48 h; Potency, µM (top dose mostly 46.1 µM), without a hit: top-dose re-replication activation, actives largely listed as activators; 1.8% of 340,000 active; further: % of control where 0% means no effect; nearly all actives have a fitted effect of over 55% in size
#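 Cells (250 per well) received 23 nL compound or DMSO by pin tool and were kept 48 hr at 37 C, 5% CO2. Nuclei were then stained with Hoechst for 40 min and scanned for DNA content.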
# KB-3-1 cytotox – qHTS assay for MDR1-selective chemotherapeutics: Primary screen using the parental adenocarcinoma cell KB-3-1 | 1.4% of 400,000 active | Potency, µM (highest dose often 46.1 µM), most hits filed as cytotoxic | KB-3-1 viability, CellTiter-Glo ATP luminescence, 72 h; further: on the % scale 0 is the no-effect control and ±100 the full control effect; nearly all actives have a fitted effect of over 60% in size
#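 Using CellTiter-Glo luminescence, growth of non-resistant KB-3-1 adenocarcinoma cells is assessed 72 h after pin-tool compound addition at 37 °C. Normalized responses across the concentration series yield fitted curves.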
# ELG1 repair inh – qHTS screen for small molecules that inhibit ELG1-dependent DNA repair in human embryonic kidney (HEK293T) cells expressing luciferase-tagged ELG1. HEK293T ELG1-luciferase reporter, luminescence, 16 h; DNA damage induced by 5-fluorouridine. Potency, µM (highest dose often 46.1 µM), for inactives: at the highest dose activity change, negative = inhibition, hits mostly inhibitors. 2.3% of 330,000 active; further: on the % scale 0 is the no-effect control and ±100 the full control effect; nearly all actives have a fitted effect of over 55% in size
#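 Quantitative HTS, concentration-response format. 2,000 cells/well co-treated with 5-fluorouridine and compound, 16 hr in 5% CO2 at 37 °C; ONE-Glo luminescence read after 30 min.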
# * marks the source's active call; other numbers are inactive results; i = inactive; ? = inconclusive; . = no result given; ! = not active in a repeat. This is a sample that favours compounds with a hit; in the whole collection about 8.1% have one here. The call rests on the fitted dose curve; in most records, active means well fitted curve in the direction sought with a large enough effect; inconclusive means small, poorly fitted or top-dose-only effect, or another doubt; inactive means no such curve, though single readings can be large; an effect the other way counts as inactive or inconclusive. Potency means the concentration at half of the fitted maximal effect.
SMILES,MCF10A rerep,KB-V1 cytotox,SW480 rerep,KB-3-1 cytotox,ELG1 repair inh
COc1ccc(OC)c(NC(=O)C2(C)CCN2C(=O)Cc2ccc(Cl)cc2Cl)c1 (stereo not given),.,?,.,i,.
CCN(CC)c1nc(N)c(C#N)c(CC#N)c1C#N,?,?,-25.8%,i,.
CC(C)(C)OC(=O)NCc1ccc(NC(=O)c2nc[nH]c2C(=O)Nc2cc(Br)ccc2F)cc1,.,i,.,i,.
COc1ccc(NC(=O)CCn2c(=S)[nH]c3ccccc3c2=O)cc1Cl,.,i,.,i,.
COc1ccc(CN2CCN(S(=O)(=O)c3ccc(F)cc3)CC2)c(OC)c1OC,?,?,-2.0%,i,?
O=C1C=CCC(/C=C/c2ccccc2)O1 (stereo not given),14.6µM*,?,16.4µM*,?,18.4µM*
O=C1c2ccccc2C(=O)N1CC(=O)N1c2ccccc2Sc2ccc(C(F)(F)F)cc21,13.9%,18.4µM*,0.0%,i,14.7%
CCOc1ccccc1NC(=O)Cn1nnc(C(=O)NCc2ccc(F)cc2)c1N,.,i,.,i,.
CCOc1ccc(-c2cc3nc(C4CCN(C(=O)OC(C)(C)C)CC4)c(C(=O)Nc4ccc(C)c(F)c4)cn3n2)cc1,.,i,.,i,.
Cc1noc(C)c1CSc1nc2[nH]ncc2c(=O)n1-c1ccccc1,1.26µM*,?,?,?,?
CCc1nc2ccccc2c(C(=O)OCC(=O)Nc2cccc(S(=O)(=O)NC3=NCCCCC3)c2)c1C,?,i,?,?,13µM*
Cc1ccc(CNS(=O)(=O)c2ccc3c(c2)n(C)c(=O)n3C)cc1,-1.9%,i,10.0%,i,8.2µM*
CCOc1ccc(C(C)=O)cc1CSC(=N)N,-16.2%,i,-3.5%,i,-11.6%
COc1ccc(/C=C/C(=O)Nc2cc(C(F)(F)F)ccc2Cl)cc1OC,1.5%,20.6µM*,-5.0%,i,-25.5%
C#CC(=O)N(c1cc(OC)ccc1OC)C(C(=O)NC1CCCC1)c1cccs1 (stereo not given),25.8%,?,0.146µM*,14.6µM*,23.1µM*
O=C(Nc1ccc([N+](=O)[O-])cc1Cl)c1cc(Cl)ccc1O,?,1.03µM*,3.16µM*!,1.16µM*,?
O=C(Cn1cnc2c(cnn2-c2ccc(Cl)cc2)c1=O)N1CCN(c2ccccc2)CC1,16.8%,5.17µM*,-2.7%,i,-2.1%
COc1ccc(CN2CC(C(N)=O)Oc3ccccc32)cc1F (stereo not given),11.5%,i,-1.9%,i,2.3%
CCN1C(=O)c2cccc3c(N)ccc(c23)C1=O,5.0%,i,4.5%,i,0.0%
Cc1ccc2sc(N(CCCN(C)C)C(=O)CCS(=O)(=O)c3ccccc3)nc2c1C,?,i,?,16.4µM*,-8.6%
COC(=O)c1cc(=O)n(Cc2cccs2)c(=Nc2ccccc2)s1,10.3µM*,?,5.6%,i,?
CNC(=O)/C(C#N)=C/c1c(N2CCN(c3cccc(Cl)c3)CC2)nc2c(C)cccn2c1=O,2.91µM*,i,0.4%,i,20.6µM*
O=C1NC[C@H](CCCCN2CCN(Cc3ccccc3)C(=O)C2=O)N(CCC2CCCCC2)C1=O,.,?,.,i,.
O=S(=O)(CCOc1ccccc1)c1nc2ccccc2[nH]1,5.8µM*,i,23.8%,?,?
O=C1/C(=C/c2ccco2)SC(=S)N1C1CCS(=O)(=O)C1 (stereo not given),26.6%,i,12.5%,i,-14.4%
SMILES,MCF10A rerep,KB-V1 cytotox,SW480 rerep,KB-3-1 cytotox,ELG1 repair inh
O=[N+]([O-])c1ccc(NC(c2ccccc2)c2ccc3cccnc3c2O)cc1 (stereo not given),?,?,0.82µM*,4.61µM*,.
COc1cccc(C(=O)CSc2nnc(COc3cccc4cccnc34)o2)c1,6.51µM*,i,5.17µM*,i,?
CCC(=O)n1nc(-c2ccccc2)nc1SCC(=O)Nc1ccc(C)cc1,-0.2%,20.6µM*,-18.9%,i,13.4%
Cc1ccc(OCC(=O)Nc2ccc(C)c(S(=O)(=O)N3CCCCCC3)c2)c([N+](=O)[O-])n1,6.8%,?,-8.2%,?,16.4µM*
COc1ccc(Cl)cc1NC(=O)CCn1nc(C)cc1C,.,i,.,i,.
CSCc1c(C(=O)Nc2ccccc2N2CCOCC2)oc2ccccc12,14.2%,i,?,i,-13.5%
CCOC(=O)c1c(S(=O)(=O)N2CCC(C(=O)NCc3ccccc3Cl)CC2)c(C)n(C)c1C,.,i,.,i,.
COc1ccc(NC(=O)CSc2nc3ccc(Nc4nc(N5CCOCC5)nc(N5CCOCC5)n4)cc3s2)cc1,2.06µM*,i,13.0%,i,2.31µM*
Cc1ccc(S(=O)(=O)N2CCOCC2)cc1NC(=O)COc1ccccc1Cc1ccccc1,?,i,3.8%,i,8.2µM*
COc1cc(NC(=O)Nc2nc(C(N)Cc3ccc(C(F)(F)F)cc3)cs2)cc(OC)c1OC (stereo not given),.,i,.,?,.
CC(C)c1ccc(NC(=O)COC(=O)c2cc(=O)[nH]c3ccccc23)cc1,5.4%,?,-22.9%,i,?
O=C(c1cc(-c2cccnc2)nc2ccc(Br)cc12)N1CCN(c2ncccn2)CC1,14.4%,?,-1.2%,?,?
Cc1cc(C(=O)Nc2nncs2)oc1C,?,i,-41.2%,i,21.1%
Cc1cccc(-n2c(C)nc3cc(C(=O)NCCC4=CCCCC4)ccc32)c1,.,i,.,i,.
O=C(O)CCn1cc(C2CC(c3ccccc3)=NN2c2ccccc2)c(-c2ccccc2)n1 (stereo not given),11.6µM*,i,23.1µM*,i,12.4%
Cc1cc(C(=O)CSc2nc3ccccc3[nH]2)c(C)n1Cc1ccco1,27.6%,2.06µM*,1.1%,?,?
O=C(C[n+]1ccccc1Br)c1ccc(F)cc1,.,i,.,i,.
Cc1ccc(S(=O)(=O)c2cc3cc(Br)ccc3oc2=O)cc1,?,18.4µM*,-7.4%,20.6µM*,?
COc1cc2c(cc1NC(=O)c1cccc(F)c1)CCCC2,21.5%,23.1µM*,7.1%,i,?
CCc1nc2c(OCc3ccc(F)c(F)c3)cccn2c1N(C)C(=O)c1ccncc1,.,i,.,i,.
COC(=O)c1ccccc1NC(=O)Nc1cccc(C)n1,-9.8%,i,25.1%,?,6.0%
COc1ccccc1N(CC(=O)N/N=C(\C)c1ccc(F)cc1)S(=O)(=O)c1ccccc1,3.4%,?,-0.8%,i,20.3%
CCCCOc1ccc(Br)cc1CSC(=N)N,?,8.2µM*,?,23.1µM*,23.1µM*
Nc1nc(N)c(N=O)c(Nc2cccc(Cl)c2)n1,.,i,.,i,.

# Screening results deposited in PubChem BioAssay by National Center for Advancing Translational Sciences (NCATS).
